# Test results as given in the supplement of paper PMC6331611.
# ± gives the standard deviation of the averaged measurements. Over roughly 1,600 compounds, “normalized intracellular growth (luminescence, IQM-normalized) in RAW264.7 macrophages” has its median near 1; the lowest 2% begin near 0.43. This is one part of a sample in which the lowest values are shown more often than they occur.
# Test system: Salmonella enterica serovar Typhimurium SL1344
# Assay: normalized intracellular growth (luminescence, IQM-normalized) in RAW264.7 macrophages (fraction of plate interquartile mean); higher = more bacterial growth (less inhibition)
# Conditions: 10 µM
SMILES,normalized intracellular growth (time point: T3 (3 h)),normalized intracellular growth (time point: Tfinal (~6 h))
CC(O)(CC(=O)O)CC(=O)O,0.971 ± 0.034,1.02 ± 0.061
O=C(OOC(=O)c1ccccc1)c1ccccc1,1 ± 0.017,1.05 ± 0.037
CC(C)(O/N=C(\C(=O)N[C@@H]1C(=O)N2C(C(=O)[O-])=C(C[n+]3ccccc3)CS[C@H]12)c1csc(N)n1)C(=O)O,0.997 ± 0.078,0.806 ± 0.12
Nc1ccc(S(=O)(=O)O)cc1.Nc1ccc(S(=O)(=O)O)cc1.[Zn],1.01 ± 0.047,1.15 ± 0.099
O=C(O)CN1C(=O)c2cccc3cccc(c23)C1=O,0.914 ± 0.099,1.05 ± 0.096
CN(C)[C@@H]1C(O)=C(C(N)=O)C(=O)[C@@]2(O)C(O)=C3C(=O)c4c(O)cccc4[C@@](C)(O)[C@H]3[C@H](O)[C@@H]12,1.01 ± 0.074,0.0331 ± 0.014
Nc1ncnc(Nc2ccc(Cl)cc2)n1,1.1 ± 0.074,0.945 ± 0.42
NCCC[C@H](N)C(=O)O,0.972 ± 0.048,0.966 ± 0.13
CC12CCC(CC1)C(C)(C)O2,1.02 ± 0.024,0.96 ± 0.18
CC(=O)N[C@@H](CCC(N)=O)C(=O)O,0.959 ± 0.023,0.942 ± 0.11
CC(=O)Nc1ccc(C(=O)O)cc1,1.06 ± 0.055,0.967 ± 0.1
CN(C)[C@@H]1C(O)=C(C(N)=O)C(=O)[C@@]2(O)C(O)=C3C(=O)c4c(O)ccc(Cl)c4[C@@H](O)[C@H]3C[C@@H]12,0.727 ± 0.11,0.176 ± 0.0084
NS(=O)(=O)c1ccc(C(=O)O)cc1,1.006 ± 0.0098,0.964 ± 0.076
CCCCC(CC)CCC(CC(C)C)OS(=O)(=O)O (stereo not given),1.03 ± 0.031,1.1 ± 0.03
NCc1ccc(S(N)(=O)=O)cc1,0.686 ± 0.071,0.0766 ± 0.0043
CN(C)[C@@H]1C(O)=C(C(N)=O)C(=O)[C@@]2(O)C(O)=C3C(=O)c4c(O)ccc(Cl)c4[C@@](C)(O)[C@H]3C[C@@H]12,0.846 ± 0.031,0.23 ± 0.02
O=C(OCc1ccccc1)c1ccccc1,0.966 ± 0.057,0.928 ± 0.069
C=C1c2c(Cl)ccc(O)c2C(=O)C2=C(O)[C@]3(O)C(=O)C(C(N)=O)=C(O)[C@@H](N(C)C)[C@@H]3[C@@H](O)[C@H]12.O=C(O)c1cc(S(=O)(=O)O)ccc1O,1.01 ± 0.065,0.0256 ± 0.0064
Nc1ccc(S(N)(=O)=O)cc1,0.9673 ± 0.006,1.07 ± 0.1
C=NC(C(=O)NC1C(=O)N2C1SC(C)(C)C2C(=O)O)c1ccccc1 (stereo not given),0.959 ± 0.021,1.04 ± 0.011
C[C@H]1[C@H](NC(=O)/C(=N\OC(C)(C)C(=O)O)c2csc(N)n2)C(=O)N1S(=O)(=O)O,0.992 ± 0.04,0.2 ± 0.016
OCc1ccccn1,1.02 ± 0.06,0.892 ± 0.1
C=C1CC[C@H](O)C/C1=C/C=C1\CCC[C@]2(C)[C@@H]([C@H](C)/C=C/[C@H](C)C(C)C)CC[C@@H]12,1.04 ± 0.059,1.2 ± 0.086
CCCNC(C)(C)COC(=O)c1ccccc1,0.828 ± 0.083,0.1174 ± 0.0011
FC(F)(F)COCC(F)(F)F,0.946 ± 0.09,0.9 ± 0.27
